# Assay outcomes as filed in PubChem BioAssay.
# The full list was thinned out, with hits kept by preference.
# HT1080 IDH1KD tx = HT-1080 IDH1 knockdown cell toxicity (counter line); Potency, µM (series often up to 46.1 µM), without a hit: at the top dose activity, negative = toxicity, usual class: cytotoxic; HT-1080 IDH1 knockdown viability, ATP luminescence, 48 h; AID 686971; actives 2% (n = 360,000);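 further: potency means the concentration at half of the fitted maximal effect; 0% = DMSO wells and -100% = cell-free medium wells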
#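 HT-1080-IDH1KD cells (IDH1 knocked down), 750/well in RPMI with 5% FBS, treated with compound 48 h at 37 degrees C. Viability by CellTiter-Glo luminescence, normalised to DMSO and no-cell wells; concentration-response curves classed.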
# TDP1 cell noCPT = qHTS for Inhibitors of human tyrosyl-DNA phosphodiesterase 1 (TDP1): qHTS in cells in absence of CPT | AID 686978, 2013 | Potency, µM (highest dose often 46.2 µM), inactives show top-dose activity change, negative = growth inhibition, actives largely listed as inhibitors | actives 15% (n = 420,000) | DT40 Tdp1-/- hTDP1 cells, no CPT, ATP luminescence, 48 h; further: potency means the concentration at half of the fitted maximal effect; nearly all actives have a fitted effect of over 55% in size
#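 Stably hTDP1-transfected Tdp1-null chicken DT40 cells were treated with library compounds minus camptothecin and grown for at least 48 hr at 37 °C, after which cellular ATP was quantified by luminescence.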
# HT1080-NT tox = kills 2HG-producing HT-1080-NT fibrosarcoma cells; HT-1080-NT fibrosarcoma viability, CellTiter-Glo ATP luminescence, 48 h; Potency, µM (top dose mostly 46.1 µM), for the others: at the top dose activity, negative = less viability, usual class: cytotoxic; actives 1.6% (n = 360,000);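 further: NT is the 2HG producing partner of a matched IDH1 knockdown line; potency means the concentration at half of the fitted maximal effect; 0% = DMSO-treated cells and -100% = media-only wells without cells; nearly all actives have a fitted effect of over 55% in size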
#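 Luminescent CellTiter-Glo readout after 48 hours of compound exposure at 37 degrees C defined viability of HT-1080-NT cells. Activity was normalized to DMSO wells and cell-free media wells; concentration-response curves were fitted and assigned curve classes.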
# TDP1 cell CPT = DT40-hTDP1 cell growth loss with CPT | chicken DT40 Tdp1-/-;hTDP1 cells + 20 nM CPT, ATP luminescence, 48 h | Potency, µM (highest dose often 46.2 µM), for the others: top-dose activity change, negative = growth inhibition, hits mostly inhibitors | actives 12% (n = 420,000) | AID 686979; further: potency means the concentration at half of the fitted maximal effect; nearly all actives have a fitted effect of over 55% in size
#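 Cell growth measured by CellTiter-Glo luminescence after a minimum 48 h, 37 C compound exposure with 20 nM CPT in Tdp1-knockout DT40 cells stably expressing hTDP1, seeded 400/well; qHTS titration format.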
# ALOX12 inh = inhibitors of human 12S-lipoxygenase ALOX12; purified 12hLO, xylenol orange hydroperoxide absorbance; actives 1.1% (n = 580,000); AID 1671190; P18054; Potency, µM (top dose mostly 108 µM), for the others: top-dose activity change, negative = inhibition, hits mostly inhibitors; further: potency means the concentration at half of the fitted maximal effect
# Target sequence (P18054 whole entry, looked up): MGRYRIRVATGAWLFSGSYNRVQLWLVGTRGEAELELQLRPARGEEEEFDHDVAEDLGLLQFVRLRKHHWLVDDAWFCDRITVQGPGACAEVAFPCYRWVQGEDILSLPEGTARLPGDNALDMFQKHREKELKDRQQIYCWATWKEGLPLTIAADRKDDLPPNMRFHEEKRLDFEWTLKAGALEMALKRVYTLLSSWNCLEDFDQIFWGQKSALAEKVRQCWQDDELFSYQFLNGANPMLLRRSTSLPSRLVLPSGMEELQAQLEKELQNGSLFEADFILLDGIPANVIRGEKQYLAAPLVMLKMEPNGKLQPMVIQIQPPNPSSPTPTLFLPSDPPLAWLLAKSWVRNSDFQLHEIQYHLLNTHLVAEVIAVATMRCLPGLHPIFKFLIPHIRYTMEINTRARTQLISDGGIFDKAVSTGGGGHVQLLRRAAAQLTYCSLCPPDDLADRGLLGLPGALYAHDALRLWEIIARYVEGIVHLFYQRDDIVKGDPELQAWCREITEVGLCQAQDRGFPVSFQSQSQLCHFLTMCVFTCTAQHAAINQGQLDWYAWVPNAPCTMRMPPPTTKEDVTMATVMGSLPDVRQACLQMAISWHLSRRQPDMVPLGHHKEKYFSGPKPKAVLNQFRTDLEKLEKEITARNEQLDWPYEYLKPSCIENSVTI
#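 Hydroperoxide product was detected by ferrous iron/xylenol orange as the 573 to 405 nm absorbance ratio. Arachidonic acid at 40 uM (final) was turned over for 30 min at room temperature by 150 nM human 12hLO, pH 7.0 Hepes buffer, after 15 min compound preincubation.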
# IL1B secr inh = inhibitors of inflammasome signaling (IL-1 beta secretion) | THP-1 LPS/ATP IL-1B secretion, AlphaLISA, 16 h; active compounds read low | activity change, % at 57.5 µM | AID 743279 | actives 4.7% (n = 360,000); in the data active means activity change below about -50%; inconclusive means mostly about -30% to -49%
#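 THP-1 cells pretreated 1 hr with compounds (up to 57.5 uM final), then stimulated with LPS (250 ng/mL final) plus ATP (1.25 mM final); secreted IL-1B measured by AlphaLISA after 16 hr, decreased signal indicating inhibition.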
# Numbers without * were called inactive; ? = inconclusive; · = no result shown; [ ] = remark or other dose. Unless noted, the call rests on the fitted dose curve; in most records, active means well fitted curve in the direction sought with a large enough effect; inconclusive means small, poorly fitted or top-dose-only effect, or another doubt; inactive means no such curve, though single readings can be large; an effect the other way counts as inactive or inconclusive. Unless noted, on the % scale 0 is the no-effect control and ±100 the full control effect.
SMILES,HT1080 IDH1KD tx,TDP1 cell noCPT,HT1080-NT tox,TDP1 cell CPT,ALOX12 inh,IL1B secr inh
Cc1noc([C@H]2CCN(C(=O)COc3ccccc3)C[C@H]2NC(=O)C2CC2)n1,·,·,·,·,46%,·
COc1ccc(COCCN2CCN(S(=O)(=O)c3ccc(C)cc3)CCC2=O)cc1,5%,?,5%,21µM*,?,-11
CCCc1ccc(C(=O)NNc2ccc(F)cc2)cc1,7.3µM*,-1%,4.1µM*,-3%,18µM*,-11
Cc1[nH]c2ccccc2c1SCCNC(=O)c1ccncc1,·,·,·,·,-3%,·
COc1cc(C=C2Cc3ccccc3C2=O)cc(OC)c1OC,-9%,8.2µM*,0%,16µM*,-6%,17
Cc1cc(=O)[nH]c(N/N=C/c2cc(C)n(CC(F)(F)F)c2C)n1,-6%,7.3µM*,-18%,8.2µM*,12%,10
COc1ccc(CN2C(=O)C(CC(=O)NCc3ccco3)CC(C(=O)N3CCOCC3)=C2C)cc1 (stereo not given),4%,?,3%,11%,-20%,-13
O=C(Nc1nc(C2CC2)cs1)C1CC(=O)N(Cc2ccccn2)C1 (stereo not given),·,·,·,·,14%,·
COc1ccc(CCN2C(=O)COc3ccccc3C2C(=O)NCc2ccccc2)cc1OC (stereo not given),3%,-4%,2%,-3%,-28%,-10
CN(C)S(=O)(=O)c1ccc(C(=O)NCCSc2ccccc2)cc1,-10%,?,-5%,-20%,28%,-7
CSc1ccc(C(=O)C2CCCN(C(=O)c3cccnc3SC)C2)cc1 (stereo not given),-4%,16µM*,5%,?,0%,53
CCCNC(=O)C1(C)CCN1C(=O)c1ccccc1CCc1ccccc1 (stereo not given),0%,?,?,?,10%,1
C[C@]12Cc3ccccc3C1CC1=N[C@@H](c3ccc(C(F)(F)F)cc3)O[C@@]13C[C@@H]2C(=O)N3Cc1ccncc1 (stereo not given in full),·,·,·,·,12%,·
CCN(Cc1ccc(OC)c(F)c1)C(=O)CCl,16µM*,4.1µM*,18µM*,4.1µM*,-2%,-96*
Cc1ccc2c(c1)N(C(=O)CCC(=O)NCCCN1CCC(Cc3ccccc3)CC1)CCO2,?,18µM*,?,?,2%,-28
COC(=O)N1CCC2(CCCN(C(c3ccccc3)c3ccccc3)C2)CC1,·,-25%,·,13%,-11%[57.4 µM],·
OC1CC(c2cc(N3CCC(Cc4noc(C5CC5)n4)CC3)ncn2)C1 (stereo not given),·,·,·,·,30%,·
COc1ccc([C@H]2CC(=O)C=C(c3ccc4cc[nH]c4c3)C2)cc1,-3%,23µM*,2%,26µM*,-9%,-7
NNC(=O)C(O)(c1ccccc1)c1ccccc1,·,·,·,·,-2%,·
COc1ccc(NC(=O)CSCC(=O)Nc2ccccc2N2CCCCC2)cc1,-7%,29µM*,-5%,?,-27%,-13
NC1=NC[C@H](Cc2ccccc2)N1CCc1cc(C(F)(F)F)cc(C(F)(F)F)c1,-4%,15µM*,-4%,23µM*,-20%,-27
